Screens deposited in PubChem BioAssay by National Center for Advancing Translational Sciences (NCATS).
Most compounds without a hit are left out; they make up all but 11% or so of the library.
Pf growth 96h = Primary qHTS for delayed death inhibitors of the malarial parasite plastid, 96 hour incubation | P. falciparum luciferase reporter growth, 96 h | Potency, µM (series often up to 28.7 µM), inactives show at the top dose activity change, negative = inhibition, hits mostly inhibitors | 320,000 compounds, 6.9% hits | AID 504834, 2011
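Cell-based qHTS: luciferase-tagged P. falciparum in erythrocytes (2% hematocrit, 0.05% parasitemia final) incubated with compounds for 96 hours, 37 C, 5% CO2; luciferase detection reagent then added and luminescence measured.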
AMA1 RON2 block = qHTS for Inhibitors of AMA1-RON; Towards Development of Antimalarial Drug Lead: Primary Screen. Plasmodium falciparum AMA1 (3D7) - RON2 peptide interaction. AlphaScreen AMA1-biotinylated RON2 peptide binding. Potency, µM (titrated, usually from 58.2 µM), for the others: top-dose activity change, negative = inhibition, usual class: inhibitors. 360,000 compounds, 0.2% hits;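 also: 0% = vehicle wells and -100% = peptide control; nearly all actives have a fitted effect of over 45% in size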
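AMA1 (3D7) with his tag at 25 nM final met compounds first, then biotinylated RON2 peptide at 25 nM; detection used donor plus acceptor beads, 10 µg/mL apiece, read by AlphaScreen after 30 min at room temperature.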
Pf growth 48h = Primary qHTS for delayed death inhibitors of the malarial parasite plastid, 48 hour incubation; Potency, µM (top dose mostly 28.7 µM), without a hit: top-dose activity change, negative = inhibition, most hits filed as inhibitors; 310,000 compounds, 5.9% hits; P. falciparum luciferase growth in erythrocytes, 48 h
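Luciferase-expressing parasites in RBCs, 2% Hct / 0.1% parasitemia final; RPMI 1640 + 0.5% Albumax; 37 C, 5% CO2, one generation; luminescence read-out, lower signal = inhibition.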
HCV inhibitor = qHTS Assay for Inhibitors of Hepatitis C Virus (HCV) | Huh7.5.1 HCVcc-Cre infection, luciferase reporter, 44 h | Potency, µM (highest dose often 41.8 µM), for the others: at the highest dose activity change, negative = inhibition, hits mostly inhibitors | 340,000 compounds, 3.4% hits
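HCVcc-Cre virus at an moi near 0.5 was added right after compound to cells cultured 4 h from seeding (1,000 cells/well). Luciferase activity was determined 44 h later, 15 min after substrate addition at RT.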
* = called active by the depositor; ? = inconclusive; . = not tested or not shown; [ ] = remark or other dose. Calls follow the shape of the dose curve; as a rule, active = well fitted curve in the direction sought with a large enough effect; inconclusive = small, poorly fitted or top-dose-only effect, or another doubt; inactive = no such curve, though single readings can be large; an effect the other way counts as inactive or inconclusive. Unless noted, % is scaled to controls: 0 for no effect and ±100 for the full control effect; potency is read from the fitted curve at half-maximal effect.

SMILES	Pf growth 96h	AMA1 RON2 block	Pf growth 48h	HCV inhibitor
CN(C(=S)Nc1ccc(F)cc1)C1(c2ccccc2Cl)CCCCC1=O (stereo unspecified)	?	-5.6%	12.8%	-7.5%
COc1cccc(NS(=O)(=O)c2ccc3[nH]cc(C(=O)NCCN4CCOCC4)c(=O)c3c2)c1	6.5%	-0.5%	13.1µM*	14.4%
O=C(CN1CCOCC1)NN=Cc1ccc([N+](=O)[O-])o1	.	1.9%	.	.
O=S(=O)(Cc1ccccc1)Nc1ccc(S(=O)(=O)N2CCCC2)cc1	4.6%	-10.3%	2.33µM*	2.8%
COc1cc(/C=C2\N=C(c3c(-c4ccccc4)noc3C)OC2=O)ccc1OC(C)=O	4.0%	-5.3%	13.1µM*	-6.5%
CC1(C)CC(N2CCN(Cc3ccccc3)CC2)=CC(=[N+]2CCCCC2)C1	0.522µM*	-25.6%	0.828µM*	?
CC1CCN(C(=O)CCl)CC1	5.86µM*	-2.7%	5.22µM*	-1.7%
CCC(=O)Nc1nc(CC(=O)Nc2ccccc2)cs1	?	-7.2%	1.0%	8.1%
CCC(C)NC(=O)CC(C)C (stereo unspecified)	-3.8%	-6.5%	-19.5%	5.0%
COc1cccc(-n2c(Cc3cc(=O)[nH]c(=O)[nH]3)nnc2SCC(=O)N2CCCCC2)c1	33.0%	0.0%	.	12.8%
CC(C)N1C(=O)c2ccccc2NC(=O)C1C(=O)NC1CC1 (stereo unspecified)	.	-1.9%	.	.
Cc1cccnc1NC(=O)c1ccc(NS(=O)(=O)c2ccc3[nH]c(=O)[nH]c3c2)cc1	4.8%	-3.0%	3.9%	19.4%
CC1CCCN(C(=O)Cn2c(=O)oc3cc(S(=O)(=O)N4CCCCC4)ccc32)C1 (stereo unspecified)	?	-2.7%	1.31µM*	4.4%
O=C(c1nnsc1S(=O)c1ccc(Cl)cc1)N1CCOCC1 (stereo unspecified)	-6.3%	-4.6%	16.5µM*	?
CCc1nc2ccccc2n1CCc1ccccc1	53.5%	-4.5%	?	2.8%
CN(C)CCNC(=O)Cn1c(=O)c2cccn2c2ccc(F)cc21	?	-3.8%	15.2%	-19.7%
O=C(Nc1cccnc1)Nc1ccccc1Cl	.	-2.2%	33.9%	?
C=CCn1c(SCc2c(C)noc2C)nc2sc3c(c2c1=O)CCCC3	2.08µM*	4.4%	13.1µM*	?
O=C1c2ccccc2C(c2nnnn2-c2ccc3c(c2)OCCO3)N1C1CC1 (stereo unspecified)	.	0.6%	.	.
O=C1/C(=C\c2cccc(O)c2O)SC(=S)N1Cc1ccccc1	?	-6.1%	?	25.1µM*
CCOC(=O)CNC(=O)CSc1nnc(-c2ccco2)n1N	?	-0.5%	23.3%	13.2%
CCN(CC)C(=O)N[C@H]1C[C@@H]2c3cccc4[nH]cc(c34)C[C@H]2N(C)C1	0.928µM*	?	?	0.0%[8.37 µM]
CCCCn1c(N)c(N(CC(C)C)C(=O)C(C)SCc2nc3sc(C)c(C)c3c(=O)[nH]2)c(=O)[nH]c1=O (stereo unspecified)	7.1%	1.6%	11.7µM*	17.3%
O=C(Nc1cccn(Cc2c(Cl)cccc2Cl)c1=O)c1ccc(Cl)cc1Cl	7.4%	2.5%	?	11.2µM*
Cn1c(SCc2nc3ccccc3s2)nnc1-c1cccs1	.	-7.8%	-25.2%	7.1%
SMILES	Pf growth 96h	AMA1 RON2 block	Pf growth 48h	HCV inhibitor
C#CCOCCOCCOCCNc1nc(N2CCN(C(=O)CCCCCCCCCCNC(=O)Cn3cc(CCCCCN)nn3)CC2)nc(N2CCN(C(=O)CCCCCCCCCCNC(=O)[C@H](CO)n3cc(CCCCCN)nn3)CC2)n1	2.94µM*	?	1.04µM*	31.6µM*
CCc1ccc(/C=c2\s/c(=C\C(=O)C(C)(C)C)[nH]c2=O)cc1	.	-4.3%	3.29µM*	?
COc1ccc(OC2CCN(S(=O)(=O)c3ccccc3)CC2)cc1	180.5%	-10.8%	-11.9%	-12.2%
NC1CCN(c2nc3c(cc2F)c(=O)c(C(=O)O)cn3-c2ccc(F)cc2F)C1 (stereo unspecified)	1.07µM*	9.4%	3.79µM*	4.4%
Cc1ccccc1/C=c1\s/c(=C\C(=O)C(C)(C)C)[nH]c1=O	?	-7.6%	.	11.2µM*
CC(=O)Oc1ccc(C(=O)Nc2ccccc2NC(=O)c2ccc(OC(C)=O)cc2)cc1	?	-1.9%	-9.4%[0.00184 µM]	-17.0%
CN(C)CCCN(C(=O)c1ccc2c(c1)OCCO2)c1nc2ccc(Cl)cc2s1	11.7µM*	.	10.4µM*	.
Cc1cccc(N(C(=O)c2cnc3n(c2=O)CCS3)C2CCCCC2)c1	164.4%	0.0%	7.6%	-18.7%
CC(C)CC1=NN(C(=O)c2ccco2)C(O)(C(F)(F)F)C1 (stereo unspecified)	56.4%	-14.8%	52.4%	7.1%
C[C@@H](C(=O)Nc1ccc2ccccc2c1)[C@H]1C[C@]1(C)[C@H](NS(=O)(=O)c1ccccc1)c1ccccc1	?	-4.2%	1.04µM*	?
CCC1CCCCN1CCCNC(=O)c1ccc2c(=O)n(CCOC)c(=O)[nH]c2c1 (stereo unspecified)	?	-6.9%	?	-1.2%
COCCNC(=S)N/N=C1\CC(C)CC(C)(C)C1 (stereo unspecified)	4.65µM*	16.0%	?	9.3%
CCn1cc(C(=O)NCCCOC(C)C)c(=O)c2cc(S(=O)(=O)N3CCOCC3)ccc21	?	13.8%	-5.6%	9.1%
O/N=C\c1ccccc1Oc1ccc(F)cc1	0.0%	3.8%	16.8%	-7.7%
CC(=O)N1CCN(Cc2nc3cc(NC(=O)c4ccccc4C)ccc3n2C)CC1	?	7.0%	-1.2%	-12.2%
O=C(O)C1C(=O)NCC1c1ccccc1 (stereo unspecified)	2.6%	-1.3%	-1.6%	17.4%
CCOC(=O)c1cnn(-c2nc(SC)nc3sc4c(c23)CCCC4)c1N	.	-2.7%	?	-18.9%
CC1(C)CC(N2CCCC2)=CC(=[N+]2CCCC2)C1	0.329µM*	6.8%	1.47µM*	-20.4%
CN(C(=O)CCS(=O)(=O)c1ccc2c(c1)oc(=O)n2C)C1CCCCC1	4.65µM*	5.7%	22.4%	14.6%
O=C(CSc1ccc2nnc(-c3ccccn3)n2n1)N1CCN(c2ccccc2)CC1	9.4%	?	.	-8.1%
CCn1c(=NC(=O)c2ccc(S(=O)(=O)N(C)C)cc2)sc2cccc(OC)c21	?	-13.0%	8.28µM*	?
CCOC(=O)c1ccc(NC(=O)CSc2nc3c(c(=O)n2CC)SC(C)C3)cc1 (stereo unspecified)	9.28µM*	-16.0%	10.4µM*	?
c1ccc(-c2nc(N3CCOCC3)c3ccccc3n2)nc1	?	106.1%	7.38µM*	?
CCc1nn(C(C)C(=O)NCc2cccc(Cl)c2)c(=O)c2cc3occc3n12 (stereo unspecified)	-20.7%	-12.2%	3.5%	8.91µM*
CCN1C(=O)[C@H]2[C@@H](c3ccc(SC4CCCCC4)c(OC)c3)N3CCCC[C@@]3(C(=O)OC)[C@H]2C1=O	11.7µM*	-19.6%	3.7µM*	2.0%
Cc1ccc(CN(C)C(=O)COc2ccc(S(=O)(=O)N3CCCC3)cc2[N+](=O)[O-])c(C)c1	?	-8.3%	11.7µM*	-4.8%
